In experiment [1] the target is Dual specificity protein kinase CLK3 (Homo sapiens) (UniProt P49761). Conditions: at 1 µM.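 Further: each value is the mean inhibition of CLK3.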
For experiment [2], the target named is Dual specificity tyrosine-phosphorylation-regulated kinase 1A (Homo sapiens) (UniProt Q13627). The settings on record: at 0.1 µM.
Experiment [3] shares this target. Conditions: at 1 µM.
Experiment [4] deals with Dual specificity tyrosine-phosphorylation-regulated kinase 1B (Homo sapiens) (UniProt Q9Y463). The settings on record: at 0.1 µM.
Experiment [5] has the same target. Conditions: at 1 µM.
In experiment [6] the target is T1, Dual specificity tyrosine-phosphorylation-regulated kinase 2 (Homo sapiens) (UniProt Q92630).
T1 sequence (whole entry): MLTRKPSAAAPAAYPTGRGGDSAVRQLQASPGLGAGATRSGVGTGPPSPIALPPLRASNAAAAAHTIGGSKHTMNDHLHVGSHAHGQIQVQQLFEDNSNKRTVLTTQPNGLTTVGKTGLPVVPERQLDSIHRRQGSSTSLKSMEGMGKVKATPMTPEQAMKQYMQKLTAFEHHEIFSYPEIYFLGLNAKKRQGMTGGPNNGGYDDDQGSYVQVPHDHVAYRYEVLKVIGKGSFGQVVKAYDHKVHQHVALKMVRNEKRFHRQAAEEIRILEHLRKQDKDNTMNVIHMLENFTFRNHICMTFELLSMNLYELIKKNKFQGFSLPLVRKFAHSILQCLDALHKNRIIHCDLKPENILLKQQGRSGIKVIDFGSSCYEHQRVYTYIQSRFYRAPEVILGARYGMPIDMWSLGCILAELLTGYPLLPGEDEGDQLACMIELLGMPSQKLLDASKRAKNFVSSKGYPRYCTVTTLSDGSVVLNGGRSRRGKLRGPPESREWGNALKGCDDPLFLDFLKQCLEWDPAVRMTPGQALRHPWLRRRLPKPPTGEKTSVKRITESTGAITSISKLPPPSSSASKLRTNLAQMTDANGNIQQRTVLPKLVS
The settings on record: at 0.1 µM.

In experiment [7] the target is T1, Dual specificity tyrosine-phosphorylation-regulated kinase 2 (Homo sapiens). The settings on record: at 1 µM.
The target in experiment [8] is Glycogen synthase kinase-3 alpha (Homo sapiens) (UniProt P49840). The settings on record: at 0.1 µM.
For experiment [9] the target is unchanged. Conditions: at 1 µM.
The target of experiment [10] is Glycogen synthase kinase-3 beta (Homo sapiens) (UniProt P49841). The settings on record: at 0.1 µM.
The target is the same in experiment [11]. Conditions: at 1 µM.
The target of experiment [12] is Homeodomain-interacting protein kinase 1 (Homo sapiens) (UniProt Q86Z02). The settings on record: at 0.1 µM.
For experiment [13] the target is unchanged. Conditions: at 1 µM.
Experiment [14] addresses T2, Homeodomain-interacting protein kinase 4 (Homo sapiens) (UniProt Q8NE63).
T2 sequence (whole entry): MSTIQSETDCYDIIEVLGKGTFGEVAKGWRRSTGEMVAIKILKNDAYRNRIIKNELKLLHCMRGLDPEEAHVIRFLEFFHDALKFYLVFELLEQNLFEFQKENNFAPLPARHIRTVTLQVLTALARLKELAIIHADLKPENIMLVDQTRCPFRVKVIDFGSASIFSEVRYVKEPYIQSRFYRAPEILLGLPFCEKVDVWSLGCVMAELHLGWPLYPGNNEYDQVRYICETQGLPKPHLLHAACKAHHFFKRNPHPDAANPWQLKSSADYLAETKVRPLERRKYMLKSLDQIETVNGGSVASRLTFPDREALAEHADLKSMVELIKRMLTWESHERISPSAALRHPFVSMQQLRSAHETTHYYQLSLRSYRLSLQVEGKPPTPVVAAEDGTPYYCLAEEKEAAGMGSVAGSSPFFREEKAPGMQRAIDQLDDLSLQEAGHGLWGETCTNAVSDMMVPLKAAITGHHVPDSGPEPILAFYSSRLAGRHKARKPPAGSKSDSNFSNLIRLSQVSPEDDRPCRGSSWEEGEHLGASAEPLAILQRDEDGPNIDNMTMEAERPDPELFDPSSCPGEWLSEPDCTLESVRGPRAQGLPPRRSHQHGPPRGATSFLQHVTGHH
Conditions: at 0.1 µM.

The target of experiment [15] is T2, Homeodomain-interacting protein kinase 4 (Homo sapiens). Conditions: at 1 µM.
Experiment [16] has as its target Mitogen-activated protein kinase 9 (Homo sapiens) (UniProt P45984). Conditions: at 0.1 µM.
For experiment [17] the target is unchanged. Conditions: at 1 µM.
Experiment [18] has as its target Mitogen-activated protein kinase 1 (Homo sapiens) (UniProt P28482). Conditions: at 0.1 µM.
The target is the same in experiment [19]. The settings on record: at 1 µM.
In experiment [20] the target is Mitogen-activated protein kinase 3 (Homo sapiens) (UniProt P27361). Conditions: at 0.1 µM.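 Further: each value is a mean inhibition figure.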

A word on the inhibition: it is the change of the read-out against control, counted positive when it falls.

Sequence of Mitogen-activated protein kinase 3 (Homo sapiens) (P27361 whole entry): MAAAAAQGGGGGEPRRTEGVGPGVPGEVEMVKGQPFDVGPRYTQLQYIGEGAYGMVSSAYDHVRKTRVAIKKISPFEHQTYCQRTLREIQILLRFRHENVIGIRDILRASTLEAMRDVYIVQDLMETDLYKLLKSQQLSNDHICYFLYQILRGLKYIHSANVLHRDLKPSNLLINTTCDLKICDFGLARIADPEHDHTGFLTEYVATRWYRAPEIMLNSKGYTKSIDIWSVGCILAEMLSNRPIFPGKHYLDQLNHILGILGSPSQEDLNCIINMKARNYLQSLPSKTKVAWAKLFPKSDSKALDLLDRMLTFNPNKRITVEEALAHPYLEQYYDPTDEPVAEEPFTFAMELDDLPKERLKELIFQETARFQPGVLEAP
Sequence of Dual specificity tyrosine-phosphorylation-regulated kinase 1B (Homo sapiens) (Q9Y463 whole entry, looked up): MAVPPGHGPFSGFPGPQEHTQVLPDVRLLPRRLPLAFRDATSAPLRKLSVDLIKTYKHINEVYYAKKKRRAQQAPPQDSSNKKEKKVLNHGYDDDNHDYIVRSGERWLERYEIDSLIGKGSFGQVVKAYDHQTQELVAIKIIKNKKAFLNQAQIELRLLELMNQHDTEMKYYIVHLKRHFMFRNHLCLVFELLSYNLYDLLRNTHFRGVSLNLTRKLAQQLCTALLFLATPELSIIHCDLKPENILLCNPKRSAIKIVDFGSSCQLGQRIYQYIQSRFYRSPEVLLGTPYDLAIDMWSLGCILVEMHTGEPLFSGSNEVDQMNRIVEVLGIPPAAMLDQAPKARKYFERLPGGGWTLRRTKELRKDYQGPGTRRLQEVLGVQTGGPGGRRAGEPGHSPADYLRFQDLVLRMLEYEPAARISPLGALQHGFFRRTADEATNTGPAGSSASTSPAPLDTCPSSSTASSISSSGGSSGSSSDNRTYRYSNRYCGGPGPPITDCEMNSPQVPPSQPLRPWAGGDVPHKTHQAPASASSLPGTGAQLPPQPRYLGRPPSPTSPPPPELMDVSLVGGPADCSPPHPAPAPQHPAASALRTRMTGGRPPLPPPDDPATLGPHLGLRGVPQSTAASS
Sequence of Mitogen-activated protein kinase 9 (Homo sapiens) (P45984 whole entry, looked up): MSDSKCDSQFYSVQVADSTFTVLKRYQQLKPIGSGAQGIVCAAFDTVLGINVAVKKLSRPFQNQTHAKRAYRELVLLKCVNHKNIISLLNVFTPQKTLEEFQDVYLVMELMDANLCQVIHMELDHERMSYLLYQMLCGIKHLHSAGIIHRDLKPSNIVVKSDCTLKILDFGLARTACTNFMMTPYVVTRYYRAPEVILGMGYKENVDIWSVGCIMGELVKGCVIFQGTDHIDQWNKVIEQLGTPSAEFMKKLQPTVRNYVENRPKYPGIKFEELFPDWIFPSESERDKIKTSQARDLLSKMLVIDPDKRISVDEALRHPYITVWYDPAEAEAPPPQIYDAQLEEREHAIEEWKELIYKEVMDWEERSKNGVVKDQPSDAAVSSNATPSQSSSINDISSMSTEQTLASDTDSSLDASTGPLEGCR
Sequence of Glycogen synthase kinase-3 alpha (Homo sapiens) (P49840 2-483 limits assumed): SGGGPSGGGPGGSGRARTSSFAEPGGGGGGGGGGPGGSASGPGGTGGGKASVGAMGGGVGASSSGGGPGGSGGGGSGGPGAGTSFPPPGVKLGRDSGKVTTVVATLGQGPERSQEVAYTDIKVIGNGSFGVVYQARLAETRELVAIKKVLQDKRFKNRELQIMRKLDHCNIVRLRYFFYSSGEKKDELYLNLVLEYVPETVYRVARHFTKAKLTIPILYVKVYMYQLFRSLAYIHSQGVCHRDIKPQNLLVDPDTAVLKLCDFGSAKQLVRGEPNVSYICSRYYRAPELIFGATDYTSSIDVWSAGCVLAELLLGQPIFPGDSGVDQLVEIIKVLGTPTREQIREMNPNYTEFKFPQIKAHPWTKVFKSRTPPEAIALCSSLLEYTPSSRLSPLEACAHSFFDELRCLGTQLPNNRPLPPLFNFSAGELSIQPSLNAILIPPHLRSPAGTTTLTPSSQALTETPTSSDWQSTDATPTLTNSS
Sequence of Glycogen synthase kinase-3 beta (Homo sapiens) (P49841 whole entry, looked up): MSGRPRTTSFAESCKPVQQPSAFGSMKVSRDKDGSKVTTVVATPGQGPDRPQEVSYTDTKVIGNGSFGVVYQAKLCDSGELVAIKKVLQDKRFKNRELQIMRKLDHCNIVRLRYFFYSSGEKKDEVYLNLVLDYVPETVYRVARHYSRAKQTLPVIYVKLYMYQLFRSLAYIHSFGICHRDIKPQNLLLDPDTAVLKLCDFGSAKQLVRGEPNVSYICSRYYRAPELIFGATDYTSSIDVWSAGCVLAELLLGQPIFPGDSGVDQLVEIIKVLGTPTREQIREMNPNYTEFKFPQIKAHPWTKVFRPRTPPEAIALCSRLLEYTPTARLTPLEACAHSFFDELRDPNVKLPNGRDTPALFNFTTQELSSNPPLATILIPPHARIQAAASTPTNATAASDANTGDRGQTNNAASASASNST
Sequence of Homeodomain-interacting protein kinase 1 (Homo sapiens) (Q86Z02 whole entry, looked up): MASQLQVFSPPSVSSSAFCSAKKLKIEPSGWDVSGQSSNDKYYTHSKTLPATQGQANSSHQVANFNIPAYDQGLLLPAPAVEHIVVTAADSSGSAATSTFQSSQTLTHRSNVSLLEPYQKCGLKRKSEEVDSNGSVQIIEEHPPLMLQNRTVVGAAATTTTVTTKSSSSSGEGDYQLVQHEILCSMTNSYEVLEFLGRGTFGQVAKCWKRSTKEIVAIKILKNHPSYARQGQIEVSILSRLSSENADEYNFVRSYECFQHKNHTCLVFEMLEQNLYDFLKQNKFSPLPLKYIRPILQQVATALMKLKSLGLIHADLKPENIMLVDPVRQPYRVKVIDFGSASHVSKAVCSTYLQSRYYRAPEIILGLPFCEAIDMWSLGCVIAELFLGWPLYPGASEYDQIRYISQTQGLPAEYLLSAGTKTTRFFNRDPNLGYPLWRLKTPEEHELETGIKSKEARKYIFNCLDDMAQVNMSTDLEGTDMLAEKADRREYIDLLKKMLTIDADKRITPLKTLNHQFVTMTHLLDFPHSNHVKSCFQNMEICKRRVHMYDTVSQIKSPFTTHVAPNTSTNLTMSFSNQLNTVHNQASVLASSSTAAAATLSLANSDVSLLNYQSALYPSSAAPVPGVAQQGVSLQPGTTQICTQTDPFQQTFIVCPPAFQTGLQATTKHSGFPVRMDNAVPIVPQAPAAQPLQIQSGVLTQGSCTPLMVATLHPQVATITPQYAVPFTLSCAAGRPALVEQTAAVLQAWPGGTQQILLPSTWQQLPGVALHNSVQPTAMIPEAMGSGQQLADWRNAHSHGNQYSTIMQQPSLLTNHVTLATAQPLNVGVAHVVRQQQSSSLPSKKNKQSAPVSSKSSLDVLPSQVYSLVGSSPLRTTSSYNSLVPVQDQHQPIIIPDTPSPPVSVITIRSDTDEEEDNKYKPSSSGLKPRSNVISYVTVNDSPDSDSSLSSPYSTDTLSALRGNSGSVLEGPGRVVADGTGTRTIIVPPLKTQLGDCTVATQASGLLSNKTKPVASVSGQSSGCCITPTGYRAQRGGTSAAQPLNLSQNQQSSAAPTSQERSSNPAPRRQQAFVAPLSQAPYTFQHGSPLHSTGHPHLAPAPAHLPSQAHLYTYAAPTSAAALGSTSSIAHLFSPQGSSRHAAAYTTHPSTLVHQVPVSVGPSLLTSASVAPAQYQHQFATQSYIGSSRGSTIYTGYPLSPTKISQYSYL
Sequence of Dual specificity protein kinase CLK3 (Homo sapiens) (P49761 whole entry, looked up): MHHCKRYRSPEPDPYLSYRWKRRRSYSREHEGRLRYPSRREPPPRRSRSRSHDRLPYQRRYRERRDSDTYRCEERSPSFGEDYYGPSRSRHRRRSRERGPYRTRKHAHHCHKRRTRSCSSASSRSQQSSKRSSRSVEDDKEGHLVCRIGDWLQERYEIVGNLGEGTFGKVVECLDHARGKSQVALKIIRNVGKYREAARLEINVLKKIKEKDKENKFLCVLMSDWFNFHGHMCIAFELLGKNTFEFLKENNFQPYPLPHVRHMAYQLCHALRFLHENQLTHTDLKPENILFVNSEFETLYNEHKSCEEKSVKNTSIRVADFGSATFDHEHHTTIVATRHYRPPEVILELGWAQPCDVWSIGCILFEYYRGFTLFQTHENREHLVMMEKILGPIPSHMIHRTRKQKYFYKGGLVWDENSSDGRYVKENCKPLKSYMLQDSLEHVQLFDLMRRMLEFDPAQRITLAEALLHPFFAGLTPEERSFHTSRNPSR
Sequence of Mitogen-activated protein kinase 1 (Homo sapiens) (P28482 whole entry): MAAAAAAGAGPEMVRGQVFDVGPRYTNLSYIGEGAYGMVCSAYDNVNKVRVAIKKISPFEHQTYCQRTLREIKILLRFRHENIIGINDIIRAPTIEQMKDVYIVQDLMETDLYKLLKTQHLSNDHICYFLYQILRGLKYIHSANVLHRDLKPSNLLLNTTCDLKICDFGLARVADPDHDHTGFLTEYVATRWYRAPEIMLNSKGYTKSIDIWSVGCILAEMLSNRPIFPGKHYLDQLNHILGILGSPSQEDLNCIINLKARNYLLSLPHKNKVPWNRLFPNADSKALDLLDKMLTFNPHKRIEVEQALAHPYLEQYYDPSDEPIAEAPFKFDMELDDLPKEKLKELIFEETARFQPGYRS

For the compound `COc1ccc(CNC(=O)c2ccc(-c3cc(-c4nnc(C)o4)ccc3C)cc2)cc1`, the inhibition in experiment [1] came out at 2.16%; in [2], 1.08%; in experiment [3] it was 1.05%; in experiment [4], 1.53%; in experiment [5], 2.22%; in experiment [6] it was 0.27%. The inhibition in experiment [7] was determined as 1.42%; in experiment [8], 5.61%; in experiment [9], 17.9%; in experiment [10], 5.31%; in experiment [11], 13.6%; in experiment [12], 5.43%. Further, the inhibition in experiment [13] was 5.55%; in experiment [14] it was 7.2%; in experiment [15], 9.71%; in experiment [16] it was -0.3%; in [17] it was 2.51%; in [18], 4.56%. In addition, the inhibition in experiment [19] was -9.41%; in [20], 1.8%.
For the compound `NS(=O)(=O)c1ccc(Nc2ncc(-c3ccccc3)o2)cc1`, the inhibition in experiment [1] worked out at 6.65%; in [2] it was 6.93%; in experiment [3], 16%; in experiment [4], 5.92%; in [5], 12.5%; in experiment [6], 2.13%. For the same compound, the inhibition in experiment [7] came to 8.68%; in [8] it was 12.9%; in experiment [9] it was 43.4%; in experiment [10], 11.4%; in experiment [11], 35.4%; in experiment [12], 9.46%. For the same compound, the inhibition in experiment [13] is 28.8%; in experiment [14], 6.48%; in experiment [15], 24.3%; in experiment [16] it was 1.48%; in experiment [17] it was 7.69%; in experiment [18], 2.91%. Also, the inhibition in experiment [19] stood at 3.4%; in experiment [20] it was 2.41%.
For `Fc1ccc(-c2nn3ncccc3c2-c2ccnc(Nc3ccc4c(c3)OCCO4)n2)cc1`, the inhibition in [1] was 0.91%; in [2], 1.5%; in experiment [3], 3.37%; in experiment [4], 0.99%; in experiment [5] it was -1.69%; in [6], 3.56%. In addition, the inhibition was 4.44% in [7]; 19.6% in experiment [8]; 59.7% in experiment [9]; 39% in [10]; 76.1% in experiment [11]; -1.25% in [12]. For the same compound, the inhibition in experiment [13] is -1.1%; in [14], -0.3%; in [15], 4.58%; in [16] it was 58.4%; in experiment [17], 84.9%; in experiment [18], 2.51%. Besides, the inhibition in experiment [19] is 11.1%; in experiment [20], 5.61%.
As for `CCOc1ccc2c(-c3ccnc(Nc4cccc(C(F)(F)F)c4)n3)cnn2n1`, the inhibition in [1] was 6.13%; in experiment [2] it was -0.46%; in experiment [3] it was 6.48%; in experiment [4], 1.37%; in experiment [5], 21%; in experiment [6] it was 1.79%. Further, the inhibition is 0.78% in experiment [7]; 12.1% in experiment [8]; 46.1% in experiment [9]; 5.68% in [10]; 33.6% in experiment [11]; 21.8% in [12]. The inhibition is 70% in [13]; 10.3% in experiment [14]; 46.2% in experiment [15]; 1.84% in experiment [16]; 1.35% in experiment [17]; 3.23% in experiment [18]. Also, the inhibition in [19] is 3.31%; in experiment [20] it was 2.89%.
In the case of `COc1ccc2c(-c3ccnc(Nc4cccc(OC(F)(F)F)c4)n3)cnn2n1`, the inhibition in experiment [1] amounted to 52.8%; in experiment [2] it was 16%; in [3] it was 60.8%; in [4], 32.6%; in experiment [5], 77.2%; in experiment [6] it was 4.32%. Moreover, the inhibition turned out to be 16% in experiment [7]; 28.1% in experiment [8]; 81.1% in experiment [9]; 21.2% in [10]; 73.2% in experiment [11]; 84.8% in [12]. Also, the inhibition in experiment [13] came out at 91.7%; in experiment [14], 51.3%; in experiment [15] it was 83%; in experiment [16], 1.35%; in experiment [17] it was 11.4%; in experiment [18], 2.96%. Further, the inhibition in experiment [19] stood at 7.52%; in experiment [20], 5.36%.
Take `COC(=O)c1sc(-n2cnc3cc(OC)c(OC)cc32)cc1OCc1ccccc1C(F)(F)F`: the inhibition in experiment [1] is 0.53%; in [2], 1.62%; in experiment [3], 3.44%; in experiment [4] it was -1.47%; in experiment [5], -1.98%; in experiment [6], 3.48%. Besides, the inhibition in experiment [7] is 4.12%; in [8], 1.51%; in experiment [9] it was 4.48%; in experiment [10], -0.28%; in [11] it was 3.49%; in experiment [12] it was -2.18%. Besides, the inhibition was -0.46% in experiment [13]; -0.74% in experiment [14]; 1.47% in experiment [15]; 3.59% in [16]; 6.58% in [17]; 4.72% in [18]. Also, the inhibition in experiment [19] worked out at 5.29%; in [20] it was 3.25%.
`Fc1cccc(COc2ccc(Nc3ncnc4sc(-c5ccco5)cc34)cc2Cl)c1`: the inhibition was 0.86% in experiment [1]; 3.24% in [2]; 4.83% in [3]; -1.92% in [4]; 0.72% in experiment [5]; 3.21% in experiment [6]. For the same compound, the inhibition was 0.35% in experiment [7]; 3.67% in experiment [8]; 6.09% in [9]; 2.77% in [10]; 4.97% in experiment [11]; -0.44% in [12]. Further, the inhibition stood at 5.88% in experiment [13]; 2.99% in experiment [14]; 5.88% in experiment [15]; 1.05% in experiment [16]; 0.94% in [17]; 5.22% in experiment [18]. Moreover, the inhibition turned out to be 5.78% in experiment [19] and 2.39% in experiment [20].

The record behind these values is ChEMBL document CHEMBL1961873, “Compounds: GSK PKIS; Assays: Nanosyn kinase panel” (2012).
